Results as given in PubChem BioAssay AID449739 (Vanderbilt High Throughput Screening Facility, 2010).
Screen size: about 100,000 compounds; about 4,200 (4.2%) were called active. For the sample, actives were picked, then their nearest neighbours and some compounds at random. A number with no mark means an inactive call.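 Rule for the calls: active = single-dose well whose peak fluorescence ratio is a statistical outlier from its plate by either plate-standardised score or position-corrected B-score; inactive = the rest.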

Molecular target: Voltage-dependent T-type calcium channel subunit alpha-1H (Homo sapiens) (UniProt O95180)
Sequence (O95180 whole entry, looked up): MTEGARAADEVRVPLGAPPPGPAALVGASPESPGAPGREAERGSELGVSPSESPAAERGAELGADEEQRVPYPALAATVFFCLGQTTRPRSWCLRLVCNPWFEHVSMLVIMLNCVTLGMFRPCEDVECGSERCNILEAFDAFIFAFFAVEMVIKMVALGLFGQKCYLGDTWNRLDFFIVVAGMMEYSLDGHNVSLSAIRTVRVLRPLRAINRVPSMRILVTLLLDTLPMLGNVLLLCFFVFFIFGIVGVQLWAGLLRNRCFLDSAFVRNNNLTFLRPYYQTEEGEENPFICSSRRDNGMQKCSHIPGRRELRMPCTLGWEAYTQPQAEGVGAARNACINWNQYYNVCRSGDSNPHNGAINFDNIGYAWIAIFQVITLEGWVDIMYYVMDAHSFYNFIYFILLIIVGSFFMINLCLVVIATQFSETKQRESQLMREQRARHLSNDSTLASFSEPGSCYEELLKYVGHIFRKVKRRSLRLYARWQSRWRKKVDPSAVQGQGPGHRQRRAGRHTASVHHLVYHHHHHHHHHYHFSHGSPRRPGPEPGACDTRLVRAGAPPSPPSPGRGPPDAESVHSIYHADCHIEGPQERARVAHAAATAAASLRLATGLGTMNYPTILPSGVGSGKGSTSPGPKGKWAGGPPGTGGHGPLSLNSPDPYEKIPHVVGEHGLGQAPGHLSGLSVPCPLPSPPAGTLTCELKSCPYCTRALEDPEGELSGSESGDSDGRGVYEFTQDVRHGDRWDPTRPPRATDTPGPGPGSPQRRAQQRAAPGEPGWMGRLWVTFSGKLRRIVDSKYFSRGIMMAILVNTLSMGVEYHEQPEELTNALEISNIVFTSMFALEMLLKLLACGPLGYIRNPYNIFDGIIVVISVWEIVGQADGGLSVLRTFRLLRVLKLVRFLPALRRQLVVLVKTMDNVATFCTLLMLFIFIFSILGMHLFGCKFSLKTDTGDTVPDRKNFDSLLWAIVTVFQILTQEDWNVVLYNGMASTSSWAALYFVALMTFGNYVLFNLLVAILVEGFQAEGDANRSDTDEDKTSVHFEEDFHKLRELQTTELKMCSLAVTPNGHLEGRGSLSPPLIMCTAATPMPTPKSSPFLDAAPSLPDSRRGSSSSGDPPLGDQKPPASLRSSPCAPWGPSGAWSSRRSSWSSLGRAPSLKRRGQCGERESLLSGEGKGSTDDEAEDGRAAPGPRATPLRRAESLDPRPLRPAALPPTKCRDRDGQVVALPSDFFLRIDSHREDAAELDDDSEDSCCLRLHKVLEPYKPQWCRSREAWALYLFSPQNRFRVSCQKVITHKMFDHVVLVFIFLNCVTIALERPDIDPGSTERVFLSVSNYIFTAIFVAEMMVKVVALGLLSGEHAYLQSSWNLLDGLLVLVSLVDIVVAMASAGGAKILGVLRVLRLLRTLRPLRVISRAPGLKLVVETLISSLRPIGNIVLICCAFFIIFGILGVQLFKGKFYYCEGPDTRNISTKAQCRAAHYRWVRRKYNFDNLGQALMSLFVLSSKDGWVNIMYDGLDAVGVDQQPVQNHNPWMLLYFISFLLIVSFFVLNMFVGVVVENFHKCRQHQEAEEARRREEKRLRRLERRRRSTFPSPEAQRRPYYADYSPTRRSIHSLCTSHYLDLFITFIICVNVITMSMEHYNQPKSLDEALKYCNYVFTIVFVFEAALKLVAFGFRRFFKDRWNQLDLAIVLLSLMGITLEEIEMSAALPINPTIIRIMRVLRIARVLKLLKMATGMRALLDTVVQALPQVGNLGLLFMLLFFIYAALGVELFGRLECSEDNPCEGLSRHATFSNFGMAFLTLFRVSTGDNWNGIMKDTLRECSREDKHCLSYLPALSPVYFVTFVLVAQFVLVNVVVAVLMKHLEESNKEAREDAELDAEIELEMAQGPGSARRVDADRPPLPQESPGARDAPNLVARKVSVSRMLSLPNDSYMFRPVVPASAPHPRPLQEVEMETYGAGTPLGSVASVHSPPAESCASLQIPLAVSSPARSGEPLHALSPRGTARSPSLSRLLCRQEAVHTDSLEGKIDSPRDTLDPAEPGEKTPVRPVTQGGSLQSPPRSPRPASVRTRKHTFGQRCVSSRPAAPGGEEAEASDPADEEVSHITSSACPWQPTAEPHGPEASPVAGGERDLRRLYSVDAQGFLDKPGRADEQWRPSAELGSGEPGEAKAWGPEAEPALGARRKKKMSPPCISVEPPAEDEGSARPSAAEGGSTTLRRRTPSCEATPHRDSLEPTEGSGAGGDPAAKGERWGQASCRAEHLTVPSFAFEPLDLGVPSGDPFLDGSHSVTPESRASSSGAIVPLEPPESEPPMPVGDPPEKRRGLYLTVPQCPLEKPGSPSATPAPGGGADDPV
Test: Cav3.2 calcium influx blockers – cell-based, Fluo-4 calcium fluorescence, FDSS, MLSMR library, primary screen (AID 449739)
Settings: Cav3.2-expressing cells, at 10 µM, stronger effect = lower value

| SMILES | B-score |
| --- | --- |
| CC1CCN(CC(=O)c2c[nH]c3ccccc23)CC1 | -0.109 |
| CONC(=O)c1cc(OCC(F)(F)F)ccc1OCC(F)(F)F | 0.627 |
| Cn1ccnc1-c1nnn(-c2ccc(F)cc2)n1 | -0.241 |
| CCOc1ccc(NC(=O)CC2NCCNC2=O)cc1 (configuration not stated) | 0.0128 |
| CCOc1ccc(C(C)C)cc1S(=O)(=O)n1nc(C)cc1C | -4.23 (active) |
| O=C(CSc1nnc(-c2ccccc2)o1)N1CCOCC1 | -0.483 |
| COC(=O)C1=C(C)Nc2ncnn2C1c1ccco1 (configuration not stated) | -0.126 |
| CCCN(CCC)C(=O)C1c2ccccc2Oc2ccccc21 | -4.57 (active) |
| COc1cccc(-c2cc(C(=O)N/N=C/c3ccc(OC)c(COC(C)=O)c3)c3ccccc3n2)c1 | -0.321 |
| COc1ccccc1NC(=S)NC(=O)C(C)C | 0.35 |
| Cn1c(=O)c2c(nc(SCC(=O)Nc3ccccc3N3CCCCC3)n2C)n(C)c1=O | -0.936 |
| Cc1cccc(NC(=O)CN2C(=O)CNC2=O)c1 | -0.246 |
| Cc1ccc(SCC2=NNC(=O)C2)cc1 | -0.242 |
| O=c1[nH]snc1-c1c(Cl)cccc1Cl | 0.688 |
| O=C(Nc1ccn(Cc2ccccc2F)n1)c1ccc(COc2ccc(Cl)cc2Cl)o1 | -5.79 (active) |
| COc1ccc(CCNC(=O)C2CC3Cn4c(nc5cc(C)c(C)cc54)C3N2C)cc1 (configuration not stated) | 0.841 |
| CCOC(=O)CSc1nc2c(sc(=S)n2CCc2ccccc2)c(=O)n1Cc1ccco1 | -3.99 |
| C[C@@H]1NC(=O)c2cc([N+](=O)[O-])cc(F)c2NCCC[C@@H](C(N)=O)NC(=O)[C@H](CC(N)=O)NC1=O | 0.0125 |
| COC(=O)c1ccc(NC(=O)CN(c2ccc(C)cc2)S(=O)(=O)c2c(C)n[nH]c2C)cc1 | -2.02 |
| C=CCOC(=O)C1=C[C@@H](c2ccccc2)C[C@@H](OCc2ccc(CO)cc2)O1 | -1.02 |
| CC(C)C[C@H](CO)Nc1nc(N(C)c2cccc(Cl)c2)c2ncn(C(C)C)c2n1 | -3.33 (active) |
| C#Cc1ccc([C@@H]2C=C(C(=O)O)O[C@H](OCCCCO)C2)cc1 | -1.58 |
| Fc1ccc(-c2nnc(CSc3nnc(-c4ccc5c(c4)OCO5)o3)o2)cc1 | -0.34 |
| COCCNC(=O)Cn1cc(C(=O)c2cccs2)c2ccccc21 | 0.167 |
| CCOc1[nH]n(-c2ccc(Cl)cc2)c(=O)c1C=Nc1ccc(O)cc1 | -0.0117 |
| O=S(=O)(NN=C1CCCCCCC1)c1ccc(Br)cc1 | -1.71 |
| O=c1cc(CO)oc(C(Nc2cccc(C(F)(F)F)c2)c2ccccn2)c1O (configuration not stated) | -0.112 |
